DT40 TDP1 no CPT: qHTS for Inhibitors of human tyrosyl-DNA phosphodiesterase 1 (TDP1): qHTS in cells in absence of CPT; DT40 Tdp1-/- hTDP1 cells, no CPT, ATP luminescence, 48 h; Potency, µM (top dose mostly 46.2 µM), for the others: top-dose activity change, negative = growth inhibition, usual class: inhibitors; hit rate 15% among 420,000; also: potency is read from the fitted curve at half-maximal effect; nearly all actives have a fitted effect of over 55% in size
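Compound effects on proliferation are scored in DT40 Tdp1-/-;hTDP1 cells in the absence of CPT. ATP levels (CellTiter-Glo luminescence) are recorded after a ≥48 hr, 37 °C incubation.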
IL1B secr inh: qHTS for Inhibitors of Inflammasome Signaling: IL-1-beta AlphaLISA Primary Screen; THP-1 LPS/ATP IL-1B secretion, AlphaLISA, 16 h; stronger effect = lower value; hit rate 4.7% among 360,000; activity change, % at 57.5 µM; in the data active = activity change below about -50%; inconclusive = mostly about -30% to -49%
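Secreted IL-1B measured by AlphaLISA bead assay after 16 h compound exposure of THP-1 cells; compounds (final up to 57.5 uM) added 1 h before LPS (250 ng/mL) and ATP (1.25 mM) stimulation; lower signal means less secretion.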
DT40 TDP1 CPT: qHTS for Inhibitors of human tyrosyl-DNA phosphodiesterase 1 (TDP1): qHTS in cells in presence of CPT | chicken DT40 Tdp1-/-;hTDP1 cells + 20 nM CPT, ATP luminescence, 48 h | Potency, µM (highest dose often 46.2 µM), without a hit: top-dose activity change, negative = growth inhibition, most hits filed as inhibitors | hit rate 12% among 420,000; also: potency is read from the fitted curve at half-maximal effect; nearly all actives have a fitted effect of over 55% in size
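Cell growth measured by CellTiter-Glo luminescence after a minimum 48 h, 37 C compound exposure with 20 nM CPT in Tdp1-knockout DT40 cells stably expressing hTDP1, seeded 400/well; qHTS titration format.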
Six1-Eya2 inh: qHTS Assay for Inhibitors of the Six1/Eya2 Interaction; Homeobox protein SIX1 (Homo sapiens) + Protein phosphatase EYA2 (Homo sapiens), …; AlphaScreen GST-Six1/His-Eya2 binding, biochemical; stronger effect = lower value; activity change, % (no concentration beside the values); hit rate 0.56% among 360,000; in the data active = activity change below about -65%; inconclusive = mostly about -30% to -63%
Target sequence (O00167 whole entry, looked up): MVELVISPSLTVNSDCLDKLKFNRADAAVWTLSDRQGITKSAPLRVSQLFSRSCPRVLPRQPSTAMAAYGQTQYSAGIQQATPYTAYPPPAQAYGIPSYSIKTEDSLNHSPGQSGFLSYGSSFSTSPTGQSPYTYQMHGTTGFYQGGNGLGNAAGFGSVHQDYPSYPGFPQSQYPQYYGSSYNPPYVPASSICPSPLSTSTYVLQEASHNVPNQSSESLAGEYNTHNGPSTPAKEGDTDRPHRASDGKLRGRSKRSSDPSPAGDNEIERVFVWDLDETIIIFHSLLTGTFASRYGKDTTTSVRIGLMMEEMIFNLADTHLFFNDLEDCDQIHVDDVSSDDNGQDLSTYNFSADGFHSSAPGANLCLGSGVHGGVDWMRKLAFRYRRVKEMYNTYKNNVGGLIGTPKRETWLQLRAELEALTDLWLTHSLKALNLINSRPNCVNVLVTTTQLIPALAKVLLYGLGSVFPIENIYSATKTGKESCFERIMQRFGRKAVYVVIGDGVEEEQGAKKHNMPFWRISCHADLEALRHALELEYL
Target sequence (Q15475 whole entry, looked up): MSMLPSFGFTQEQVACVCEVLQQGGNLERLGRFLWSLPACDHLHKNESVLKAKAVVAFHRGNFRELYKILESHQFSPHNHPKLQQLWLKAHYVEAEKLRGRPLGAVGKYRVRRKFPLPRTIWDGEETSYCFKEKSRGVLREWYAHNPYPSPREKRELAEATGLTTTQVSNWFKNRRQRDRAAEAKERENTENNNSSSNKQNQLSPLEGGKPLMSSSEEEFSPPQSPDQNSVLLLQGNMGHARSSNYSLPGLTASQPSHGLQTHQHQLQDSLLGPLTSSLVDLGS
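AlphaScreen luminescence read after one hour at 37 °C in darkness. Pin-transferred compounds met GST-Six1 and His-Eya2 protein (5X stock 250 nM/500 nM) plus glutathione donor and Ni-chelate acceptor beads (5X, 50 ug/mL).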
TDP1 inh: qHTS Assay for Inhibitors of Tyrosyl-DNA Phosphodiesterase (TDP1); Potency, µM (series often up to 130 µM), without a hit: at the highest dose activity change, negative = inhibition, usual class: inhibitors; recombinant TDP1, AlphaScreen DNA substrate cleavage; AID 485290, 2010; hit rate 0.28% among 350,000; Tyrosyl-DNA phosphodiesterase 1 (Homo sapiens), Q9NUW8; also: potency is read from the fitted curve at half-maximal effect; nearly all actives have a fitted effect of over 40% in size
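Here, a 5' biotin and 3' phosphotyrosine-FITC DNA oligonucleotide reports Tdp1 activity: intact substrate bridges AlphaScreen beads, while cleavage leaves a 3' phosphate and drops signal. All incubations at room temperature.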
CtBP-E1A blk: qHTS Assay for Inhibitors of the CtBP/E1A Interaction | AlphaScreen GST-E1A/His-CtBP binding, 1536-well; stronger effect = lower value | activity change, % (test concentration not listed) | hit rate 0.49% among 340,000; in the data active = activity change below about -65%; inconclusive = mostly about -30% to -63%
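GST-E1A and His-tagged CtBP (125 nM each as 5X stock) were preincubated with pin-transferred compound for 2 h at 37 °C in the dark, then glutathione donor and nickel acceptor beads were added for 1 h before AlphaScreen reading.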
An asterisk follows results filed as active; ? = inconclusive; nt = not tested or not shown; [ ] = remark or other dose. In the library only some 18% were active in any assay of this set; here they are far more common. Unless noted, calls follow the shape of the dose curve; as a rule, active = well fitted curve in the direction sought with a large enough effect; inconclusive = small, poorly fitted or top-dose-only effect, or another doubt; inactive = no such curve, though single readings can be large; an effect the other way counts as inactive or inconclusive. % is scaled to controls: 0 for no effect and ±100 for the full control effect.

SMILES | DT40 TDP1 no CPT | IL1B secr inh | DT40 TDP1 CPT | Six1-Eya2 inh | TDP1 inh | CtBP-E1A blk
CC1(C)C2CCC1(CS(=O)(=O)N1CCCc3ccccc31)C(=O)C2 (stereo not given) | ? | 0 | -11% | 3 | 2% | 11
O=C(CNC(=O)c1ccc(Br)o1)NC1CCCCC1 | 15% | -6 | 5% | 7 | 1% | 3
CC(C)C(C)(C)C(C)(C)C(C)(C)S | 6%[92.5 µM] | nt | 11%[92.5 µM] | nt | 8% | nt
S=C(NCc1ccccc1Cl)Nc1ccccc1Cl | 0% | 0 | 2% | 0 | -5% | 9
CCOc1ccc2[nH]c(=O)c(CN(Cc3ccc(C)cc3)C(=O)N3CCCC3)cc2c1 | 21µM* | 1 | ? | 1 | 4% | 2
Cc1cccc(C)c1NC(=O)Cn1c(=O)n(Cc2ccc3c(c2)OCO3)c(=O)c2oc3ccccc3c21 | 4.6µM* | nt | 5.2µM* | nt | 3% | nt
CN(C)/C=C1\C(=O)ON=C1c1ccccc1 | -9% | 0 | 16% | 12 | 1% | 2
Cc1ccc(/C=N/Nc2nc(N3CCOCC3)nc(N3CCOCC3)n2)o1 | ? | -20 | -13% | 4 | 7% | -1
Cc1ccccc1OCC(O)Cn1c(Br)nc2c1c(=O)n(C)c(=O)n2C (stereo not given) | ? | 49 | ? | 0 | 3% | nt
CCOc1ccc(NC(=O)CSc2nnc(Cn3cnc([N+](=O)[O-])n3)n2CC)cc1 | -4% | 15 | 5% | 7 | 0% | -2
Cc1ccc(CNC(=O)c2cccn2-c2nnc(N3CCCCC3)s2)cc1 | 23µM* | nt | 21µM* | nt | 8% | nt
COc1ccc(C(=O)NC(=S)Nc2ccccc2N2CCCCC2)cc1[N+](=O)[O-] | 6.5µM* | 18 | 12µM* | ? | 7% | ?
O=C(NCC(c1ccco1)N1CCCC1)c1ccc(Cl)cc1 (stereo not given) | -5% | 10 | -7% | 1 | 2% | 3
Cn1c(CN2CCCC2)nc2cc(NC(=O)COc3ccc(Cl)cc3)ccc21 | ? | -68* | ? | -4 | 7% | 8
COc1ccc(C(CNC(=O)c2ccc(Cl)c(S(=O)(=O)N3CCCC3)c2)N2CCCC2)cc1 (stereo not given) | ? | ? | -20% | -5 | 0%[56.1 µM] | -9
CCOC(=O)C1=C(C)Nc2ncnn2C1c1cc(Br)ccc1F (stereo not given) | 26µM* | 13 | ? | 6 | 4% | -3
Cc1cc(N2CCC(C(=O)Nc3ccccc3Cl)CC2)n2nc(C)c(-c3ccc(Cl)cc3)c2n1 | -60% | nt | 7% | nt | 1% | nt
COc1ccc(CCNC(=O)c2ccc(Cl)c(S(=O)(=O)N3CCCC3)c2)cc1 | 23µM* | -1 | 18µM* | -2 | -2%[56.1 µM] | nt
O=Nc1c(O)n(Cc2cccc(Cl)c2)c2ccccc12 | -28% | -68* | 1% | -5 | 0% | -1
COC(=O)C1=CN(c2ccc(N3CCOCC3)cc2)C(N)=C(C#N)C1c1cccc(OC)c1OC (stereo not given) | ? | -21 | -14% | 6 | nt | -8
O=C1NC(=Nc2ccccc2Cl)S/C1=C\c1cccc([N+](=O)[O-])c1O | ? | 11 | -14% | -21 | 11% | -7
O=C(Nc1ccccc1)Nc1nnc(-c2ccccc2)o1 | ? | -102* | 29µM* | -2 | 9% | -2
COc1ccc2nc(Nc3nc4cc5c(cc4s3)OCO5)sc2c1 | 7.3µM* | 38 | ? | 19 | 6% | 1
CCCCCn1c(SCC#N)nc2cc(C(=O)NCC3CCCO3)ccc2c1=O (stereo not given) | 23µM* | 0 | ? | 18 | -3% | 21
COCCN(C(=O)c1cc(Cl)nc2ccccc12)c1c(N)n(Cc2ccccc2)c(=O)[nH]c1=O | 6% | 17 | -24% | 2 | 2% | 3
SMILES | DT40 TDP1 no CPT | IL1B secr inh | DT40 TDP1 CPT | Six1-Eya2 inh | TDP1 inh | CtBP-E1A blk
O=C(NNc1nc2ccc(Cl)cc2s1)c1cc(-c2cccs2)nc2ccccc12 | 5.2µM* | 174 | 2.6µM* | -9 | 9% | -2
CC1CCc2nc(NC(=O)CN3CCN(Cc4ccc5c(c4)OCO5)CC3)sc2C1 (stereo not given) | 16µM* | ? | 18µM* | -16 | 9% | -7
Cc1onc(C(=O)NN)c1-c1csc(COc2ccc(Cl)cc2)n1 | 15µM* | -24 | 21µM* | -11 | 7% | 1
COc1cc2c(cc1OC)CN(C(=O)C1(c3ccccc3)CC1)CC2 | -23% | -27 | 2% | -3 | 3% | -1
Cc1noc(/C=C/N(C)C)c1S(=O)(=O)N1CCCC(C(=O)NCCC2=CCCCC2)C1 (stereo not given) | 16µM* | -28 | 21µM* | -7 | nt | 1
Cc1cc2nc(CSc3ccc(Cl)cc3)cc(=O)n2[nH]1 | ? | 47 | ? | 1 | 4% | 7
COC(=O)c1cccc2c1-c1ccccc1/C2=N/O | 13µM* | -22 | 16µM* | -18 | 12% | -23
Cc1c(C(=O)Nc2ccc(F)cc2)oc2ccc(S(=O)(=O)N3CCC4(CC3)OCCO4)cc12 | 22µM* | 0 | 16µM* | 10 | -10% | 16
O=C(N/C=C/c1ccccc1)Nc1ccc(Cl)cc1 | ? | ? | ? | 4 | -9% | 3
CC(=O)N1c2ccc(S(=O)(=O)N3CCCCC3)cc2CC1C(=O)Nc1ccccc1C(F)(F)F (stereo not given) | -15% | 0 | -30% | 2 | 4% | -2
Cc1ccc(NC(=O)CC(=O)c2ccc([N+](=O)[O-])cc2)cc1S(=O)(=O)Nc1cccc(Cl)c1 | 11% | -2 | -29% | -6 | -3% | -7
CC(C)(C)c1ccc(S(=O)(=O)N2CCN(CC(O)CN3CCOCC3)CC2)cc1 (stereo not given) | -16% | -15 | 1% | -1 | -1% | -12
CCOc1cc(/C=N\NC(=O)c2ccc(C)nc2)ccc1OC(=O)c1ccc(F)cc1 | ? | 2 | -27% | -4 | 2% | 5
CCCN(C(=O)CCc1nc(-c2ccc(C)cc2)no1)c1ccc(OCC)cc1 | ? | nt | 16µM* | nt | -9%[12.3 µM] | nt
COC(=O)Sc1nc(N2CCOCC2)c2c(c1C#N)CC(C)(C)OC2 | ? | -20 | 26µM* | -3 | 4% | 2
COCCN1CCn2c(nc3cc([N+](=O)[O-])ccc32)C1 | 23% | -2 | 1% | 4 | 4% | 5
Cc1ccc(C(=O)Nc2nnc(NC(=S)Nc3ccccc3)s2)cc1 | 21µM* | -20 | ? | -12 | nt | -1
Brc1ccc(C=Nc2ccc(Nc3ccccc3)cc2)s1 | 16µM* | -11 | ? | ? | 0% | -14
O=C(Cn1c(=O)n(Cc2ccc(C(=O)NCc3ccc4c(c3)OCO4)cc2)c(=O)c2ccccc21)Nc1ccc(F)cc1F | ? | nt | -7% | nt | 25µM* | nt
CCN(CC)CCn1c2ccccc2c2cnc(N)c(C#N)c21 | 21µM* | -104* | ? | -2 | -5% | -5

Bioassay records deposited in PubChem BioAssay by National Center for Advancing Translational Sciences (NCATS).
